Assay results reported in PubChem BioAssay (NCI).
About 83,000 compounds went through this panel and 20% of them were active in at least one assay; those are over-represented in the sample as a whole.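 Interpretation: 100, growth as untreated; towards 0, rising growth inhibition; 0, no net growth; 0 to -100, cell death. Compounds scoring below 10 were considered active.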 Activity calls are given as the source filed them.

Tests used:
Test in all cases: NCI-60 one-dose screen, 48 h (100 = growth as untreated, 0 = no growth, -100 = all killed)
Settings in all cases: 10 µM unless noted
[1] = tested on: DU-145 prostate
[2] = tested on: K-562 leukemia
[3] = tested on: MALME-3M melanoma
[4] = tested on: MDA-MB-231 breast
[5] = tested on: RXF 393 renal
[6] = tested on: SF-268 CNS
[7] = tested on: SF-295 CNS
[8] = tested on: SF-539 CNS
[9] = tested on: UACC-257 melanoma
[10] = tested on: M14 melanoma
[11] = tested on: HCT-15 colon
[12] = tested on: HT29 colon
[13] = tested on: SNB-75 CNS
[14] = tested on: SNB-19 CNS
[15] = tested on: U251 CNS
[16] = tested on: PC-3 prostate
[17] = tested on: SK-MEL-5 melanoma
[18] = tested on: UACC-62 melanoma
[19] = tested on: LOX IMVI melanoma
[20] = tested on: SK-MEL-28 melanoma

Measured: growth

COC(=O)/C=C1\S/C(=N\NS(=O)(=O)c2ccc(C)cc2)N(c2ccccc2)C1=O
inactive: [1] 105% | [2] 84.5% | [3] 110% | [4] 109% | [5] 111% | [6] 98% | [7] 105% | [8] 100% | [9] 99.5% | [10] 107% | [11] 98.7% | [12] 117% | [13] 83.8% | [14] 97% | [15] 102% | [16] 96.4% | [17] 100% | [18] 95.2% | [19] 98.7% | [20] 104%

CCOC(=O)c1c2ncccc2n2c(=O)n(-c3ccccc3C)nnc12
inactive: [1] 142% | [2] 86.4% | [3] 145% | [4] 104% | [5] 107% | [6] 117% | [7] 105% | [8] 91.8% | [9] 91.7% | [10] 99% | [11] 100% | [12] 112% | [13] 84% | [14] 105% | [15] 105% | [16] 122% | [17] 84% | [18] 95.3% | [19] 86.5% | [20] 157%

CN(C)c1ccc(/C=C/C(=O)c2cccc(Nc3nc(Nc4ccccc4)nc(Nc4ccccc4)n3)c2)cc1
active: [13] 5.3%
inactive: [1] 99.4% | [2] 67.7% | [3] 88.2% | [4] 81.8% | [5] 77.5% | [6] 97.2% | [7] 129% | [8] 87.9% | [9] 110% | [10] 91.5% | [11] 80.5% | [12] 53.8% | [14] 99.1% | [15] 91.5% | [16] 81.7% | [17] 69.5% | [18] 91.2% | [19] 88.7% | [20] 75%

CCc1ccccc1-n1c(N)c(C#N)c(-c2ccc(N(C)C)cc2)c(C#N)c1=O
inactive: [1] 103% | [2] 89.3% | [3] 91% | [4] 91.3% | [5] 89.6% | [6] 95.6% | [7] 98.3% | [8] 90.2% | [9] 101% | [10] 101% | [11] 97.7% | [12] 101% | [13] 88.3% | [14] 101% | [15] 91.1% | [16] 82.6% | [17] 86.5% | [18] 88% | [19] 92.7% | [20] 100%

C=CCNc1nc(NN2C(=O)c3cccc4cccc(c34)C2=O)nc(-n2cnc3ccccc32)n1
inactive: [1] 97.9% | [3] 93.5% | [4] 68.3% | [5] 50.3% | [6] 65% | [7] 76.5% | [8] 50.4% | [9] 102% | [10] 97.9% | [11] 66.7% | [12] 88.9% | [13] 39.2% | [14] 83.7% | [15] 63.3% | [16] 67.1% | [17] 64.9% | [18] 77.2% | [19] 77.8% | [20] 103%
active: [2] 9.94%

O=C(NCCCNc1cc(-c2cn(-c3ccccc3)nc2-c2cccc(O)c2)ccn1)c1ccccc1
active: [2] -4.2% | [3] -5.89% | [4] -6.57% | [9] -49.2% | [10] 3.42% | [11] 1.17% | [12] -2.39% | [17] -37.8% | [20] 4.17%
inactive: [1] 49.7% | [5] 24% | [6] 44.1% | [7] 12% | [8] 27.3% | [13] 23.1% | [14] 65.7% | [15] 27.9% | [16] 27.2% | [18] 23.6% | [19] 17.3%

CCN(CC)c1ccc2nc3c4ccccc4c(=NC(=O)c4ccccc4-c4c5ccc(N(CC)CC)cc5[o+]c5cc(N(CC)CC)ccc45)cc-3oc2c1
inactive: [3] 54.9% | [4] 52.8% | [5] 61.6% | [6] 60.5% | [8] 67% | [9] 49.7% | [13] 67.7% | [15] 20.5% | [16] 12.1% | [18] 67.5% | [20] 97.4%
active: [1] -89.4% | [2] -85.7% | [7] -50.3% | [10] -3.37% | [11] 6.13% | [12] 1.92% | [14] -22.3% | [17] -69.8% | [19] -30.4%

Cc1ccc2nc3ccccc3c(NCc3ccccc3)c2c1
inactive: [1] 35.8% | [2] 10.9% | [3] 55.2% | [4] 35.8% | [6] 69% | [7] 28.1% | [8] 23.2% | [9] 56.6% | [10] 45.6% | [11] 18% | [12] 11.6% | [13] 65% | [14] 31.8% | [15] 37% | [16] 29.7% | [17] 58.8% | [18] 56.4% | [20] 78%
active: [5] 1.32% | [19] 9.08%

CCOc1ccccc1-c1cc(-c2cccs2)c(C#N)c(=O)[nH]1
inactive: [1] 111% | [2] 48.6% | [3] 84.9% | [4] 89% | [5] 79.6% | [6] 92.5% | [7] 93.6% | [8] 87.3% | [9] 101% | [10] 85.1% | [11] 56.8% | [12] 120% | [13] 45.8% | [14] 86.1% | [15] 88.6% | [16] 84.5% | [17] 85.8% | [18] 63.7% | [19] 86.6% | [20] 94.6%

CCC(CO)Nc1nc2ccc(Cl)cc2c2ccccc12 (stereo not given)
active: [5] 4.53%
inactive: [1] 84.9% | [2] 38.2% | [3] 85.8% | [4] 55.7% | [6] 70.7% | [7] 74.8% | [8] 55.8% | [9] 97.5% | [10] 84.8% | [11] 57.1% | [12] 30.1% | [13] 18.8% | [14] 53.8% | [15] 51.3% | [16] 59.5% | [17] 68.4% | [18] 60.4% | [19] 67.2% | [20] 90.8%

COC(=O)[C@]12CC[C@@H](C)[C@H](C)[C@@H]1C1=CC[C@@H]3[C@@]4(C)C(C=O)=C[C@@](C)(COC(C)=O)C4=CC[C@@]3(C)[C@]1(C)CC2
active: [1] -6.88% | [2] 5.59% | [3] -65.5% | [4] -26.6% | [5] -58.9% | [6] -3.01% | [7] 0.263% | [8] -50.8% | [9] -41.3% | [10] -48.4% | [11] -41.6% | [12] -31.5% | [15] -25.8% | [17] -36.6% | [18] -11.1% | [19] -93.7% | [20] -60.2%
inactive: [13] 15.7% | [14] 29.8% | [16] 12.7%

COc1cc(C2CC(c3cc(OC)c(OCCCOc4ccc(-n5c(/C=C/c6ccccc6)nc6ccccc6c5=O)cc4)c(OC)c3)=NO2)cc(OC)c1OC (stereo not given)
inactive: [1] 120% | [2] 78.7% | [3] 143% | [4] 110% | [5] 116% | [6] 107% | [7] 81% | [8] 108% | [9] 106% | [10] 127% | [11] 84.7% | [12] 104% | [13] 86.9% | [14] 110% | [15] 103% | [16] 79.4% | [17] 95.6% | [18] 82.6% | [19] 94.6% | [20] 104%

Cc1ccc(Cc2cnc(NC(=O)c3ccc4noc(-c5ccccc5)c4c3)s2)cc1
active: [5] -4.67%
inactive: [1] 102% | [2] 91.2% | [3] 106% | [4] 94.8% | [6] 98.9% | [7] 95.9% | [8] 94.7% | [9] 99.3% | [10] 93.4% | [11] 88.6% | [12] 65.3% | [13] 94.1% | [14] 92.2% | [15] 96.3% | [16] 75.2% | [17] 94.9% | [18] 77% | [19] 93.1% | [20] 99%

COc1ccc(C2c3ccc4ccccc4c3Oc3nc(C)[nH]c(=O)c32)cc1 (stereo not given)
inactive: [1] 114% | [2] 90.6% | [3] 97% | [4] 93.6% | [5] 108% | [6] 94.3% | [7] 105% | [8] 96.8% | [9] 111% | [10] 95.7% | [11] 99.6% | [12] 142% | [13] 76.8% | [14] 94.7% | [15] 103% | [16] 96% | [17] 101% | [18] 94.5% | [19] 88.8% | [20] 98.7%
